Test results from the supplement of paper PMC3334620.
Whole data set: some 33,000 sequences, median “E-score (-0.5 to 0.5)” near -0.021, cut for the highest 2% near 0.32. What follows is part of a selection rich in the highest values, with near analogues and random picks from the rest.

These sequences were tested against T1, Zap1 (UniProt P47043) (assay: PBM E-score (8-mer binding enrichment) (E-score (-0.5 to 0.5)); higher = stronger / more preferred TF binding). Conditions: protein concentration: 200 nM; construct: GST-full length.
T1 sequence: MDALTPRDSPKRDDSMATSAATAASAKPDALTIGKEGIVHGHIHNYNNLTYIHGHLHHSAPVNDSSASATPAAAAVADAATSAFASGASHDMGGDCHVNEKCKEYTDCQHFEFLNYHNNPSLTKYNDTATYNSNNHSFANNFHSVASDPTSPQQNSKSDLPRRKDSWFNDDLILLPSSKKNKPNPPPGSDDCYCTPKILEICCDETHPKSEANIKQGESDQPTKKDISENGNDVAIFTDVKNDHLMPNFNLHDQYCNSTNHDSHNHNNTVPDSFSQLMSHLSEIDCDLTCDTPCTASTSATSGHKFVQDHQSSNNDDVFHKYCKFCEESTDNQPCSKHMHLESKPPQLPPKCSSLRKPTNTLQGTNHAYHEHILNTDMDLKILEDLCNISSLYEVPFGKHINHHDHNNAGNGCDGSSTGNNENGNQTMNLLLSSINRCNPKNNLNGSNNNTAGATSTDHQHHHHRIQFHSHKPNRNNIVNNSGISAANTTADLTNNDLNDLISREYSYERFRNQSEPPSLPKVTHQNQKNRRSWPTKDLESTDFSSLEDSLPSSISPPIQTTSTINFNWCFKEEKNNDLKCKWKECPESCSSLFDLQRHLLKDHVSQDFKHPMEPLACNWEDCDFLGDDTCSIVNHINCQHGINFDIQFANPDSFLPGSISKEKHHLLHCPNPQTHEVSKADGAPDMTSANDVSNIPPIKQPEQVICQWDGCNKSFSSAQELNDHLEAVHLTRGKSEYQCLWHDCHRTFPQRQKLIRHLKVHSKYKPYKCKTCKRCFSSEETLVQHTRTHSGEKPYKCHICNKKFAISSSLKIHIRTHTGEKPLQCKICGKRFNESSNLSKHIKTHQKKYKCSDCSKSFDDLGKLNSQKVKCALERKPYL
Method in brief: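 Detection of bound protein used fluorescent anti-GST, with scans normalised by masliner. The proteins were GST-tagged yeast transcription factors applied at about 100-200 nM to universal all-10-mer Agilent arrays made double-stranded by primer extension. Each ungapped eight-base word, pooled with its reverse complement, was scored with an E-score from the Universal PBM Analysis Suite.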

In order of rising “PBM E-score” value:
1. CCCCCTGC  -0.372
2. GCAGCTGC  -0.246
3. AGGATCTG  -0.242
4. ACATGCCG  -0.241
5. CGTGGAGA  -0.239
6. CACGGCTG  -0.212
7. CTCCCTGC  -0.212
8. AATCGTCG  -0.21
9. CCCCCTGA  -0.209
10. CTCCTTCA  -0.168
11. AGCGACGC  -0.162
12. AAGAGATG  -0.16
13. ACAAACTG  -0.16
14. GCCCTAGC  -0.148
15. GTGAGTGA  -0.147
16. AGAGGCCG  -0.144
17. ATATCTGG  -0.138
18. CGCTTTAG  -0.136
19. AGCCCTGA  -0.131
20. ATCGATTC  -0.119
21. GGAATCCA  -0.115
22. CGACCTAC  -0.114
23. TGAGTGCA  -0.113
24. CGCCACTA  -0.111
25. AGCCACCC  -0.108
26. ACGGATGG  -0.0981
27. CAAGACTC  -0.0977
28. GATAGAGC  -0.0954
29. ACGTACCA  -0.0952
30. CCAGGGGG  -0.095
31. AACAGGGC  -0.0745
32. GGAGTTTA  -0.0721
33. AGTGATGA  -0.0675
34. CACCTCTG  -0.0642
35. AAAAGCGT  -0.06
36. AGTCTGAT  -0.0553
37. CAGCGACA  -0.0507
38. ACCAGGGG  -0.0398
39. CGCTCACG  -0.0384
40. CGTGATGA  -0.0344
41. TGTGAACA  -0.0338
42. CATCTTTC  -0.0278
43. CCTAGGCC  -0.0276
44. AGGCTTTG  -0.027
45. CCACCCAA  -0.0177
46. CTACTGTA  -0.0171
47. ATGAGAGA  -0.0163
48. AATGTCGT  -0.0154
49. CTAGCAAC  -0.0149
50. TGACACCA  -0.0107
51. AGGTACGA  -0.0106
52. AATAGGGA  -0.0102
53. ACGTTGGG  -0.01
54. GCTATGAA  -0.0097
55. TCAGCTCA  -0.00847
56. ACAGCAAC  -0.00827
57. CACTAGCA  -0.00655
58. ACCAGGGA  -0.00163
59. CTATGATA  0.00378
60. GGCCTCGA  0.00761
61. CGTTAACA  0.00812
62. TCTTCGAA  0.00843
63. GGCCCTAC  0.0088
64. CTTACTTC  0.00964
65. CGGTACTA  0.0114
66. GTGGATGA  0.014
67. CCTTGGTC  0.0233
68. TAGCTCGA  0.0239
69. GCGTACCA  0.0288
70. AACAGGGA  0.044
71. AATAGGGG  0.0477
72. CAGTTAAG  0.0515
73. CCGTTTGC  0.0589
74. GTGCACGA  0.0644
75. GAACCCGA  0.0725
76. ACACCCCA  0.0819
77. AGAACCAG  0.0863
78. ACAATGCA  0.0982
79. ACCGCACT  0.109
80. AAGTTGTA  0.112
81. AGTTAACA  0.117
82. TCAACCAA  0.118
83. TGCATCAA  0.122
84. GGAGGTGA  0.13
85. GACCCCTC  0.138
86. GTATGATA  0.14
87. CCTTAAAC  0.143
88. TGGTACAA  0.146
89. CTAACCAG  0.146
90. AGAACCAA  0.148
91. TCGTACCA  0.149
92. AGGTACAA  0.15
93. CGGTTGTA  0.153
94. ACCGCAAG  0.153
95. ATCCAGAA  0.159
96. GGAACCAA  0.159
97. AAATACCG  0.162
98. CACCCTGA  0.162
99. TAGTACCA  0.163
100. ACCCCTGC  0.167
101. CACCCTGG  0.169
102. ACCACTAC  0.182
103. AGAACCAT  0.184
104. AACCCTCC  0.185
105. ACAACTAT  0.204
106. ACCGCAAA  0.205
107. AAAACCAA  0.209
108. ACACCCTG  0.21
109. GCCGCAAC  0.218
110. CGAGGTTC  0.22
111. ACAACCAG  0.23
112. GCAACCAA  0.231
113. CGAGGTGA  0.239
114. GACCCCGA  0.244
115. CTACCCGA  0.25
116. CAACCCGC  0.251
117. CACCCTCA  0.257
118. ACCTAGGT  0.26
119. CTAACCAA  0.262
120. CCACCCAC  0.263
121. AAACCCGA  0.264
122. TACCCAGA  0.265
123. AAATGGGT  0.265
124. AACCCCGA  0.266
125. ACAACCAA  0.267
126. ACCCCTCA  0.267
127. GCAACCAC  0.269
128. AAAACCAT  0.283
129. GACCCTGC  0.283
130. GGAGGTAA  0.289
131. AGTTAACC  0.289
132. ACCCCTGG  0.289
133. AGGTACTA  0.29
134. AACCCTCG  0.292
135. CGTTAACC  0.294
136. GCACCCTA  0.297
137. CGGTACCA  0.303
138. GACCCTGA  0.304
139. ACACCCTC  0.312
140. TTAACCAA  0.317
141. ACCGCAAT  0.319
142. GGTTAACA  0.32
143. ACAACCAT  0.322
144. CACCCTCC  0.326
145. CCACCCTA  0.327
146. CACCCTGC  0.331
147. GGGTACTA  0.335
148. ACACCCTA  0.335
149. AGGTTGTA  0.338
150. GGTGATGA  0.338
151. TACCCCGA  0.34
152. ACCGCAAC  0.341
153. GGGTACAA  0.345
154. TAACCCGA  0.345
155. AGGTACCA  0.347
156. AACAGGGT  0.348
157. ATATGATA  0.348
158. CAACCCGA  0.355
159. TGGTACCA  0.357
160. ACCAGGGT  0.358
161. CCACCCTC  0.358
162. GGAGGTTA  0.36
163. ACAACCAC  0.361
164. AATAGGGT  0.374
165. AACCCTCA  0.383
166. AACCCTGC  0.385
167. AACCCTGG  0.392
168. GGGTACCA  0.4
169. TACCCTGA  0.406
170. GTAACCAA  0.417
171. GGTTAACC  0.427
172. ATAACCAG  0.436
173. ATAACCAA  0.437
174. CGAGGTTA  0.455
175. ATAACCAT  0.457
176. AACCCTGA  0.461
